# Hits are enriched below; roughly 5.4% of the tested compounds scored in any of these assays.
# ALR H2O2 inh = inhibitors of human sulfhydryl oxidase ALR | purified ALR, DTT oxidation, H2O2 HRP-luminol luminescence | 290,000 tested, 3.8% active | P55789 | inhibition, % (concentration not given with the values);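 active = mean replicate inhibition above about 79%, with every replicate also reaching it, limit read from the data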
# GASC-1 inh = human JMJD2C demethylase inhibition | inhibition, % at 2.35 µM | Q9H3R0 | GST-JMJD2C(1-420) H3K9me3 demethylation, DELFIA europium | AID 2099 | 330,000 tested, 0.069% active;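 active = more than half of a compound's replicate wells show inhibition beyond 50%, single wells judged on their own value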;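 note: signal counts dimethyl H3K9 product captured on neutravidin plate; 0% = median of DMSO wells and 100% = 0.3 times that DMSO median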
# Target sequence (Q9H3R0 1-420 limits assumed): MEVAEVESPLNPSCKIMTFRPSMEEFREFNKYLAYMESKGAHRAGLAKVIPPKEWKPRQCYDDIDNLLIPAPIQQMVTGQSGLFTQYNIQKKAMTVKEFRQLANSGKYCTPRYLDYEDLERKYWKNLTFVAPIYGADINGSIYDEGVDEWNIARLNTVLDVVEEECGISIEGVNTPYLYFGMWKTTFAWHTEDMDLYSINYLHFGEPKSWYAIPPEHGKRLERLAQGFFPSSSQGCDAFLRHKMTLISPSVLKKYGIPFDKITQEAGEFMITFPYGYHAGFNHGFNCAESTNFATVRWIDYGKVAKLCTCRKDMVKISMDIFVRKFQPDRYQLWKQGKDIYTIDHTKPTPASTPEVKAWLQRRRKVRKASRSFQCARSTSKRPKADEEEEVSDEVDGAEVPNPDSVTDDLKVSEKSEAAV
# SMARCA2 activ = SMARCA2 function activation, primary screen; MG213 cells, MMTV-luciferase reporter, dexamethasone, overnight; activation, % at 9.1 µM; 370,000 tested, 1% active; in the data active = activation above about 7.8%;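 note: 0% = vehicle wells and 100% = reference activator wells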
# PfM18AAP inh = PfM18AAP enzyme inhibition | AID 1822 | recombinant PfM18AAP, H-Glu-NHMec fluorogenic cleavage | 290,000 tested, 1.2% active | inhibition, % at 7.35 µM;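 active = inhibition above the campaign mean inhibition over all tested compounds plus 3 SD, cut at about 28% in these data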;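 note: 0% = plate median of test compound wells and 100% = 2 mM ZnCl2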
# Granule exo inh = lytic granule exocytosis inhibition. TALL-104 LAMP-1 surface exposure, flow cytometry; cells stimulated with thapsigargin and PMA. inhibition, % at 10 µM. 360,000 tested, 0.66% active;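 active = inhibition above about 55%, limit read from the data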
# MIN6 prolif = induces beta-cell replication in MIN6 cells. AID 2380. 330,000 tested, 0.29% active. proliferation, % at 10 µM. MIN6 cells proliferation, ATPlite luminescence, 48 h; cells starved in 0.2% serum; 100% = growth in 10% serum;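 active = compounds whose signal lies at least 3.5 SD above the mean of all wells on their plate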;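 note: 0% = DMSO-treated cells in low-serum medium and 100% = 10% serum control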
# An asterisk follows results filed as active; ? = inconclusive; . = no result given.
SMILES,ALR H2O2 inh,GASC-1 inh,SMARCA2 activ,PfM18AAP inh,Granule exo inh,MIN6 prolif
COc1ccc2[nH]c(C(=O)O)c(NS(=O)(=O)c3ccc(F)cc3)c2c1,90.3*,9.3,-1.5,-9.2,2.1,1.0
COc1cc(CNc2cccc(C(=O)O)c2)cc(Br)c1OCC(=O)NC(C)(C)C,-61.4,-2.3,0.2,-5.4,-3.2,0.7
CN1C2CCC1/C(=C\c1ccc(F)cc1)C(=O)/C2=C/c1ccc(F)cc1,-0.9,-12.7,-1.1,-2.9,-1.0,-5.6
COc1ccccc1-c1nnc(SCC(=O)Nc2ccc3[nH]c(=O)[nH]c3c2)n1N,98.5*,-8.8,0.0,.,-10.0,-3.4
CC[C@@]1(c2ccc(C)cc2)C(=O)N(C(=O)OC(C)C)N1C(=O)OC(C)C,.,.,-4.2,.,.,.
c1ccn2cc(CSc3nnc4ccccn34)nc2c1,-0.5,7.7,6.8,-2.9,-2.8,-4.3
COc1ccc(NC(=O)CSc2nnc(Cc3ccc(C)cc3)c(=O)n2N)cc1OC,90.9*,-0.9,0.0,.,3.6,0.6
Cc1cccc(C(=O)Nc2onc(C)c2C#N)c1,96.4*,4.8,-0.3,-10.8,2.0,-0.8
Cn1c(=O)c(=O)n(C)c2cc(S(=O)(=O)N3CCN(CCO)CC3)ccc21,.,.,-1.4,.,.,.
CCCC[C@H]1C2CC(OC(=O)Nc3ccc(C(F)(F)F)cc3)C(C2)[C@H]2CCCCN21 (some centres not stated),.,.,-4.2,.,.,.
COCCCn1cc(CN2CC=CS2(=O)=O)nn1,.,.,1.0,.,.,.
N#Cc1ccc(/C=C2\CC3(OC(=O)c4ccco4)CCCN2C3)cc1 (configuration not stated),.,.,-2.8,.,.,.
CC(=O)NS(=O)(=O)c1ccc(NC(=O)/C=C/c2cn(-c3ccccc3)nc2-c2ccccc2)cc1,98.1*,0.5,-0.7,-0.6,?,0.0
CC(C)c1ccc(NC2CCCN(C(=O)c3ccccc3-c3ncc[nH]3)C2)cc1 (configuration not stated),87.5*,-0.4,-1.6,10.6,-0.3,4.1
COc1ccc2[nH]c3c(c2c1)CCN[C@]31C(=O)N(C)c2ccccc21,.,.,0.0,.,.,.
COc1ccccc1/C=N/NC(=O)c1cccc(NC(=O)c2ccccc2C)c1,-0.3,0.1,-1.9,2.8,-7.0,-2.5
N=c1oc2ccccc2cc1-c1nc2ccccc2c(=O)[nH]1,93.7*,-15.6,0.6,-0.5,13.7,-3.2
Nc1ccc(C23CC4CC(CC(CO)(C4)C2)C3)cc1,93.0*,2.1,-2.1,-0.9,2.8,2.1
O=C(Nc1ccc2c(c1)Cc1ccccc1-2)NC1CCCCN(Cc2ccc(Cl)cc2)C1=O (configuration not stated),.,.,-1.4,.,.,.
COc1ccccc1Nc1nc(C2(C)CCC(=O)O2)cs1 (configuration not stated),95.9*,1.4,4.2,-1.5,-0.7,-0.9
CCCS(=O)(=O)NC(=O)C1(C)CCCN(C(=O)c2ccc3c(c2)OCO3)C1 (configuration not stated),.,.,.,.,-5.5,.
O=C(N[C@H](Cc1ccccc1)C(=O)NCc1ccco1)[C@H]1O[C@@H](n2ccc(=O)[nH]c2=O)[C@H](O)[C@@H]1O,.,.,4.2,.,.,.
O=C(CSc1nnc(-c2ccccc2)n1-c1ccccc1)NN=Cc1ccc(-c2ccccc2)cc1,.,.,-5.7,.,.,.
O=C(NNS(=O)(=O)c1ccc([N+](=O)[O-])cc1)C(=O)Nc1cccc(C(=O)O)c1,-10.6,27.1,-0.3,31.0*,-29.6,-1.8
O=C1CC(Nc2ccc(N3CCOCC3)cc2)C(=O)N1c1ccccc1 (configuration not stated),98.9*,-5.5,.,14.9,-2.1,2.9
O=C(CSc1ncnc2c1cnn2-c1ccccc1)Nc1ccc2c(c1)OCO2,-5.6,10.8,-0.6,-14.0,1.0,-2.9
Cn1cccc1-c1nc2ccc(NC(=O)c3cccs3)cc2[nH]1,7.7,58.2*,-0.6,-25.4,-2.1,-0.3
O=C(CSCc1ccc([N+](=O)[O-])cc1)NN=C1CCCCCC1,87.8*,-7.2,-1.9,5.8,-0.6,-1.8
CCOC(=O)CSc1cc(C)nc2ccc(OC)cc12,98.1*,-6.1,-1.0,-2.9,-3.4,-1.2
O=C(C1CC1)N1CCN=C1SCc1ccc(F)cc1,99.7*,3.3,-1.5,2.4,3.9,-2.9

# Compound activity (PubChem BioAssay)
